Assay [1] is described as follows: CPHEA_Stoker_NIS_Cytotoxicity: Cytotoxicity Assessment for CPHEA's Radioactive Iodide Uptake (RAIU) Assay for Sodium/Iodide Symporter (NIS) Inhibition, Stoker and Laws Labs (AID 2283897; active = hit-call score of the fitted dose curve at least 0.9, where 1 is the maximum;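 as to AC50: active means loss of ATP signal versus DMSO meaning cytotoxicity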). In a few lines:
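CellTiter-Glo ATP luminescence gauged viability in HEK293T cells expressing human NIS after 2 h chemical exposure. Concentrations ran 0.001–100 uM in 0.5% DMSO; DMSO served as baseline for the loss-of-signal fit.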

Assay [2] can be described thus: CEETOX_H295R_OHPREG_noMTC: CeeTox H295R High-throughput Steroidogenesis Assay for OH-Pregnenolone (OHPREG), maximum tolerated concentration (MTC) filtered results only (AID 2283912). The settings on record: actives raise or lower the signal. In a few lines:
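H295R human adrenal cells, forskolin-prestimulated (10 uM, 48 h), then exposed to test chemical in 0.1% DMSO for 48 h. 17alpha-hydroxypregnenolone in medium measured by HPLC-MS/MS after MTBE extraction; bidirectional fit versus DMSO, concentrations not MTC-filtered.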

A short description of assay [3]: CEETOX_H295R_OHPROG_noMTC: CeeTox H295R High-throughput Steroidogenesis Assay for OH-Progesterone (OHPROG), maximum tolerated concentration (MTC) filtered results only (AID 2283914). The settings on record: actives raise or lower the signal. In outline:
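H295R human adrenal cells prestimulated 48 h with 10 uM forskolin, then exposed 48 h to test chemical (0.1% DMSO final). Medium 17alpha-hydroxyprogesterone extracted with MTBE, quantified by HPLC-MS/MS; bidirectional fit versus DMSO, concentrations not MTC-filtered.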

Assay [4] is described as follows: CEETOX_H295R_ESTRADIOL_noMTC: CeeTox H295R High-throughput Steroidogenesis Assay for Estradiol, maximum tolerated concentration (MTC) filtered results only (AID 2283919). The following applies: actives raise or lower the signal. In outline:
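H295R human adrenal cells pre-stimulated 48 h with 10 uM forskolin, then exposed 48 h to chemical (0.1% DMSO final). Estradiol in medium measured by HPLC-MS/MS after MTBE extraction and dansyl derivatization; bidirectional fit versus DMSO, concentrations not MTT-filtered.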

The nature of assay [5]: CEETOX_H295R_PROG_noMTC: CeeTox H295R High-throughput Steroidogenesis Assay for Progesterone (PROG), maximum tolerated concentration (MTC) filtered results only (AID 2283920). The settings on record: actives raise or lower the signal. In outline: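 H295R human adrenal cells were prestimulated 48 h with 10 uM forskolin, then exposed 48 h to test chemical (0.1% DMSO final). Progesterone in medium was quantified by HPLC-MS/MS; bidirectional fitting versus DMSO, concentrations not MTC-filtered.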

A short description of assay [6]: CEETOX_H295R_ESTRONE_noMTC: CeeTox H295R High-throughput Steroidogenesis Assay for Estrone, maximum tolerated concentration (MTC) filtered results only (AID 2283921). The settings on record: actives raise or lower the signal. In outline:
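H295R cells prestimulated 48 h with 10 uM forskolin, then exposed 48 h to chemical in 0.1% DMSO; medium estrone measured by HPLC-MS/MS after MTBE extraction and dansyl derivatization, fitted bidirectionally versus DMSO without MTT-based MTC filtering.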

Assay [7] in a line: CEETOX_H295R_ANDR_noMTC: CeeTox H295R High-throughput Steroidogenesis Assay for Androstenedione (ANDR), maximum tolerated concentration (MTC) filtered results only (AID 2283915). The following applies: actives raise or lower the signal. In a few lines:
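H295R cells, passage 10 or below, prestimulated 48 h with 10 uM forskolin, then exposed 48 h to chemical in 0.1% DMSO. Medium androstenedione extracted with MTBE, quantified by HPLC-MS/MS; concentrations not MTC-filtered; bidirectional fit versus DMSO.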

The nature of assay [8]: CEETOX_H295R_TESTO_noMTC: CeeTox H295R High-throughput Steroidogenesis Assay for Testosterone (TESTO), maximum tolerated concentration (MTC) filtered results only (AID 2283924). The settings on record: actives raise or lower the signal. In a few lines:
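H295R cells prestimulated 48 h with 10 uM forskolin, then exposed 48 h to chemicals in 0.1% DMSO final. Testosterone in medium quantified by MTBE extraction and HPLC-MS/MS; bidirectional fit versus DMSO, concentrations […] filtered by MTT-based maximum tolerated concentration.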

Assay [9] in a line: CEETOX_H295R_11DCORT_noMTC: CeeTox H295R High-throughput Steroidogenesis Assay for 11-Deoxycortisol (11DCORT), maximum tolerated concentration (MTC) filtered results only (AID 2283911). The settings on record: actives raise or lower the signal. In a few lines:
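Forskolin-primed (10 uM, 48 h) H295R adrenal cells are dosed for 48 h at 0.1% DMSO; medium 11-deoxycortisol is quantified by LC-MS/MS against a 7-point standard curve, with activity fitted in both directions versus DMSO.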

The nature of assay [10]: CEETOX_H295R_CORTISOL_noMTC: CeeTox H295R High-throughput Steroidogenesis Assay for Cortisol, maximum tolerated concentration (MTC) filtered results only (AID 2283916). The settings on record: actives raise or lower the signal. In outline: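 H295R adrenal cells were pre-stimulated 48 h with 10 uM forskolin, then exposed 48 h to test chemical in 0.1% DMSO. Medium cortisol was measured by MTBE extraction and HPLC-MS/MS; bidirectional fit versus DMSO, concentrations not MTC-filtered.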

Assay [11] is described as follows: CEETOX_H295R_CORTIC_noMTC: CeeTox H295R High-throughput Steroidogenesis Assay for Corticosterone (CORTIC), maximum tolerated concentration (MTC) filtered results only (AID 2283917). The following applies: actives raise or lower the signal. In outline:
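H295R, 10 uM forskolin prestim 48 h → test chem (0.1% DMSO final) 48 h → media MTBE extraction → HPLC-MS/MS corticosterone. Bidirectional fit vs DMSO baseline; no MTT-based MTC filtering.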

Assay [12] can be described thus: CEETOX_H295R_DOC_noMTC: CeeTox H295R High-throughput Steroidogenesis Assay for DOC, maximum tolerated concentration (MTC) filtered results only (AID 2283918). The settings on record: actives raise or lower the signal. In outline:
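H295R cells prestimulated 48 h with 10 uM forskolin, then exposed 48 h to test chemical (0.1% DMSO final). Medium 11-deoxycorticosterone extracted with MTBE, quantified by HPLC-MS/MS; bidirectional fit versus DMSO, concentrations not MTC-filtered.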

More than one record can exist for a structure, and the calls need not agree. Activity calls are given as the source filed them. The calls were made as follows, unless noted: active = hit-call score of the fitted dose curve at least 0.9, where 1 is the maximum; inactive = score below 0.9.

Turning to `CCCCCC(=O)O[C@]1(C(C)=O)CC[C@H]2[C@@H]3CCC4=CC(=O)CC[C@]4(C)[C@H]3CC[C@@]21C`, the outcome in assay [1] was inactive.
Consider `CCCCCCCCOS(=O)(=O)O`, for which the result in assay [1] was inactive.
On to `COC(=O)C(C)Oc1ccc(Oc2ncc(C(F)(F)F)cc2Cl)cc1` (stereo not drawn), for which the outcome in assay [1] was inactive. In addition, the AC50 is 14.1 µM (active) in assay [2]; 1.86 µM (active) in [3]; 23.5 µM (active) in [4]; 35.1 µM (active) in assay [5]; 27.9 µM (active) in [6].
Take `CCCCCCCCCO`: the outcome in [1] was inactive.
`CCCCCC1C(=O)CCC1CC(=O)OC` (stereo not drawn): the call in assay [2], in assay [3] and in assay [5] was inactive.
For the compound `CCCCCCOc1ccc(O)cc1`, the outcome in assay [1] was inactive.
On the same count and under the same terms, for `O=C(OCc1ccccc1)c1ccccc1O` the value was “inactive”.
Regarding `COC(=O)c1cccc(C(=O)OC)c1`, the outcome in assay [2], in assay [3], in [7], in [4], in [5] and in assay [6] was inactive. Moreover, in assay [8], the compound was called inactive.
`CC(=O)OC/C=C(C)/C=C/C=C(C)/C=C/C1=C(C)CCCC1(C)C`: the result in assay [2], in [3], in assay [4] and in [6] was inactive. The AC50 in assay [5] is 34 µM (active).
For `CCCCCCCCCOS(=O)(=O)O`, the outcome in assay [1] was inactive.
Take `O=c1cc(-c2ccc(O)cc2)oc2cc(O)cc(O)c12`: the outcome in [1] was inactive.
As for `CC/C(=C(\c1ccccc1)c1ccc(OCCN(C)C)cc1)c1ccccc1`, in assay [1], the AC50 is 36.2 µM (active) and the result was inactive.
`c1ccc(Cc2ccccc2)cc1`: the outcome in assay [1] was inactive.
Same read-out and setting: for `CCCCCCCCCCCCOCCOS(=O)(=O)O` the value was “inactive”.
Take `CCCCCCCCCCOC(=O)c1ccccc1C(=O)OCCCCCCCC`: the AC50 in [9] is 45.7 µM (active); in assay [2], 41.3 µM (active); in assay [3] it was 40.4 µM (active); in [7], 44 µM (active); in assay [12] it was 33.3 µM (active); in [5], 39.1 µM (active). In addition, the AC50 in assay [8] is 43 µM (active). Further, the compound was classed as inactive in assay [10], in [11], in assay [4] and in [6].

The record behind these values is PubChem BioAssay (EPA / NIEHS).
